Assay outcomes deposited in PubChem by several laboratories.
MBD2 inh: inhibitors of human MBD2 binding to methylated oligonucleotide; 370,000 tested, 0.31% active; TR-FRET; inhibition, % at 4.4 µM; Q9UBB5; AID 686964; in the data active means inhibition above about 13%
UHRF1 MBD2 ctr: human UHRF1 methylated DNA binding inhibitors; UHRF1 binding to methylated oligo, TR-FRET; 370,000 tested, 0.75% active; Q96T88; inhibition, % at 4.4 µM; in the data active means inhibition above about 21%;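 further: UHRF1 SRA domain binding a hemimethylated CpG hairpin DNA probe; 0% = median of test compound wells and 100% = reference inhibitor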
Target sequence (Q96T88 whole entry, looked up, the tested form may be a part): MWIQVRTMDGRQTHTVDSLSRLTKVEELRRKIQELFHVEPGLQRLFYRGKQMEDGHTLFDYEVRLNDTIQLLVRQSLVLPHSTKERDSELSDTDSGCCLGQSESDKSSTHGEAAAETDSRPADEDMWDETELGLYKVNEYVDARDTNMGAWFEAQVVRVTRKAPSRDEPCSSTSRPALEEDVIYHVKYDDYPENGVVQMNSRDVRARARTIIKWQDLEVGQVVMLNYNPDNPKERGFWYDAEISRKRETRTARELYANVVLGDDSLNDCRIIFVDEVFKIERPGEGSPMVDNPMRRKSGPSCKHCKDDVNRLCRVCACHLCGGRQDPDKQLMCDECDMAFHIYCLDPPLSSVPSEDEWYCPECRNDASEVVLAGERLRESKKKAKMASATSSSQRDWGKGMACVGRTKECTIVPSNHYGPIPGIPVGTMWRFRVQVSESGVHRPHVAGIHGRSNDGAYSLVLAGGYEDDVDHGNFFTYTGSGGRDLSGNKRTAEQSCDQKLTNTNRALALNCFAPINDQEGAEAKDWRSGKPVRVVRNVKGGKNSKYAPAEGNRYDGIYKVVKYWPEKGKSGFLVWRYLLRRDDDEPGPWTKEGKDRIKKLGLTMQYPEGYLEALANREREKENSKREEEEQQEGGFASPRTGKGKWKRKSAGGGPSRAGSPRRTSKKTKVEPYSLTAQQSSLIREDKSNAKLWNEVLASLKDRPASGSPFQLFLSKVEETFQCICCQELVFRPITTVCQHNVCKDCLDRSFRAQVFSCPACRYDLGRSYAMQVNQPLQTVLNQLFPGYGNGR
Casp6 inh: blocks human caspase-6 cleavage activity | P55212 | purified caspase-6, Z-VEID-R110 cleavage fluorescence | inhibition, % at 12.5 µM | 350,000 tested, 0.53% active;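 active means mean inhibition across replicates at least about 35%, with every replicate also reaching that limit, limit read from the data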;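 further: 0% = median of neutral control wells and 100% = no fluorescence left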
LEDGF integ inh: blocks HIV-1 LEDGF/p75-dependent DNA integration | TR-FRET IN-LEDGF/p75 DNA integration, Eu/Cy5 | inhibition, % at 3.7 µM | 370,000 tested, 0.64% active | AID 743269;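 active means inhibition above the screen-wide mean plus 3 SD, cut at about 13% in these data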;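 further: signal is the Cy5 over europium emission ratio at 671 and 618 nm; 0% = plate median of compound wells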
IN multimer up: activates HIV-1 integrase multimerization in LEDGF counter-screen | AID 1053131 | activation, % at 7.7 µM | TR-FRET HIV-1 integrase multimerization, biochemical | 2,000 tested, 17% active | shares compounds with LEDGF integ inh; in the data active means activation above about 8.9%
TRFRET interf: optically interferes with TR-FRET readout in LEDGF counter-screen; shares compounds with LEDGF integ inh; TR-FRET optical interference counterscreen, HIV-1 IN multimerization; inhibition, % at 7.7 µM; 2,000 tested, under 10 active; AID 1053135;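 active means inhibition above the mean over all tested compounds plus 3 SD, which no compound reached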;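 further: 0% = integrase with antibodies and DMSO and 100% = antibodies without integrase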
LEDGF integ conf: confirmation of HIV-1 LEDGF/p75-dependent integration inhibitors. shares compounds with LEDGF integ inh. TR-FRET LEDGF/p75-dependent HIV-1 integration, biochemical. inhibition, % at 3.7 µM. 2,000 tested, 36% active. AID 1053136; in the data active means inhibition above about 14%
Numbers without * were called inactive. Shown are actives, neighbours in structure and some others; about 1.4% of the full set was active somewhere.

For Cc1cc2nc3n(c2cc1C)CC1CC(C(=O)NCc2ccco2)N(C)C31 (configuration not stated) the results were MBD2 inh 8, UHRF1 MBD2 ctr 45*, Casp6 inh -2, LEDGF integ inh 27*, IN multimer up 0, TRFRET interf 0 and LEDGF integ conf -8.
Screening N/C(Cc1ccc(Cl)cc1Cl)=N\OC(=O)c1ccccc1F returned MBD2 inh 0, UHRF1 MBD2 ctr 9, Casp6 inh 1 and LEDGF integ inh -1.
Screening CO[C@H]1CN(C)C(=O)c2ccc(NC(=O)C3CCC3)cc2OC[C@@H](C)N(Cc2ccncc2)C[C@@H]1C returned Casp6 inh 3.
Screening O=C(NC1CCC1)[C@H]1[C@H](CO)[C@H]2Cn3c(ccc(C4=CCCC4)c3=O)[C@H]2N1C(=O)C1CCCC1 returned Casp6 inh -2.
Screening COc1ccc(NC(=O)Nc2ccc3c(c2)CC(=O)N([C@@H](C)CO)C[C@@H](C)[C@@H](CN(C)CC2CC2)O3)cc1 returned Casp6 inh 0.
For CN(C)c1ccc(NC2=C([N+](=O)[O-])CS(=O)(=O)C2)cc1 the results were MBD2 inh -8, UHRF1 MBD2 ctr -3, LEDGF integ inh 24*, IN multimer up 7, TRFRET interf -34 and LEDGF integ conf 1.
For CCCNC(=O)N1[C@H](CNC(=O)c2ccccc2)[C@@H](c2ccccc2)[C@@H]1CO the results were Casp6 inh 3.
`CN(C)c1ccc(C=Nc2ccc(N(C)C)cc2)cc1` gave MBD2 inh -12, UHRF1 MBD2 ctr 7, LEDGF integ inh 35*, IN multimer up 7, TRFRET interf -34 and LEDGF integ conf 7.
For COC(=O)CN1C(=O)[C@H]2[C@@H](/C=C/c3ccccc3)N3C(=O)CN(Cc4ccccc4)C(=O)[C@@]3(C)[C@H]2C1=O the results were MBD2 inh 1, UHRF1 MBD2 ctr -2, Casp6 inh -1, LEDGF integ inh 81*, IN multimer up 0, TRFRET interf -2 and LEDGF integ conf -17.
For CC(=O)N1C[C@H]2CON(C)[C@H]2C[C@H]1c1ccccc1Br the results were MBD2 inh 0, UHRF1 MBD2 ctr -2, Casp6 inh 1 and LEDGF integ inh 4.
O=C(N/N=C/c1ccc(O)cc1O)C(=O)N/N=C/c1ccc(O)cc1O was read as MBD2 inh 6, UHRF1 MBD2 ctr -2, Casp6 inh 39*, LEDGF integ inh 15*, IN multimer up 13*, TRFRET interf -64 and LEDGF integ conf 26*.
CCCn1c(NC(=O)c2ccccc2)nc2ccccc21 was read as MBD2 inh 2, UHRF1 MBD2 ctr -1, LEDGF integ inh 19*, IN multimer up -3, TRFRET interf 13 and LEDGF integ conf 24*.
Screening CN(C(=O)c1ccccc1OCc1ccc(F)cc1)c1c(N)n(Cc2ccccc2)c(=O)[nH]c1=O returned MBD2 inh 1, UHRF1 MBD2 ctr 2, Casp6 inh 0, LEDGF integ inh 55*, IN multimer up -1, TRFRET interf 7 and LEDGF integ conf -5.
For O=C(Cc1ccccc1)N1C[C@@H]2[C@H](c3ccccc31)[C@@H](CO)N2C(=O)C1CCCCC1 the results were Casp6 inh 1.
`Cc1ccc(C)c(N=Cc2cc3c(cc2[N+](=O)[O-])OCO3)c1` gave MBD2 inh 9, UHRF1 MBD2 ctr 38*, Casp6 inh -3, LEDGF integ inh 40*, IN multimer up 0, TRFRET interf -2 and LEDGF integ conf 4.
For Cc1cc(C)nc(NS(=O)(=O)c2ccc(Br)s2)c1 the results were MBD2 inh 0, UHRF1 MBD2 ctr 2, Casp6 inh 7 and LEDGF integ inh 1.
For CCOC(=O)N1CCN(C(=O)COc2ccccc2[N+](=O)[O-])CC1 the results were MBD2 inh -7, UHRF1 MBD2 ctr -1, Casp6 inh 1 and LEDGF integ inh 4.
CCCNC(=O)N(C)C[C@H]1Oc2cc(-c3cccnc3)ccc2S(=O)(=O)N([C@H](C)CO)C[C@@H]1C was read as Casp6 inh 1.
`O=C(N/N=C/c1cccnc1)c1cc(O)c(O)c(O)c1` gave MBD2 inh 1, UHRF1 MBD2 ctr 15, Casp6 inh 41*, LEDGF integ inh 38*, IN multimer up 35*, TRFRET interf -125 and LEDGF integ conf 20*.
For C[C@@H]1O[C@@H](Oc2c(-c3cc(O)c(O)c(O)c3)oc3cc(O)cc(O)c3c2=O)[C@H](O)[C@H](O)[C@H]1O the results were MBD2 inh -4, UHRF1 MBD2 ctr 5, Casp6 inh 22, LEDGF integ inh 55*, IN multimer up 53*, TRFRET interf -189 and LEDGF integ conf 63*.
For O=c1c(OC2OC(CO)C(O)C(O)C2OC2OC(CO)C(O)C(O)C2O)c(-c2ccc(O)cc2)oc2cc(O)cc(O)c12 (configuration not stated) the results were MBD2 inh 1, UHRF1 MBD2 ctr 1, Casp6 inh 46*, LEDGF integ inh 19*, IN multimer up 48*, TRFRET interf -170 and LEDGF integ conf 48*.
CC1C(=O)N(Cc2cn(Cc3ccco3)nn2)CCS(=O)(=O)N1Cc1ccc(-c2cccnc2)cc1 (configuration not stated) was read as MBD2 inh 10, UHRF1 MBD2 ctr 3, Casp6 inh 31, LEDGF integ inh 17*, IN multimer up 5, TRFRET interf -24 and LEDGF integ conf 13.
`CC1=NN(c2ccc(C)cc2C)C(=O)C1C(c1ccccc1O)C1C(=O)N(c2ccc(C)cc2C)N=C1C` (configuration not stated) gave MBD2 inh -3, UHRF1 MBD2 ctr 14, LEDGF integ inh 29*, IN multimer up 1, TRFRET interf -5 and LEDGF integ conf -4.
CCOc1cc(C(=O)Nc2ccc3c(c2)OCO3)ccc1OCCOc1ccccc1Cl was read as MBD2 inh 3, UHRF1 MBD2 ctr 2 and LEDGF integ inh 2.
For CCOC(=O)NNC1CC(=O)N(c2ccccc2)C1=O (configuration not stated) the results were MBD2 inh 3, UHRF1 MBD2 ctr 0, Casp6 inh -6, LEDGF integ inh 18*, IN multimer up 1, TRFRET interf -5 and LEDGF integ conf 2.
`O=C1C=CC(=O)c2c(O)c(CO)c(CO)c(O)c21` gave MBD2 inh 57*, UHRF1 MBD2 ctr 87*, Casp6 inh 99*, LEDGF integ inh 77*, IN multimer up 32*, TRFRET interf -162 and LEDGF integ conf 80*.
CCCCCn1c(NC(=O)c2ccco2)c(S(=O)(=O)c2ccc(C)cc2)c2nc3ccccc3nc21 was read as MBD2 inh 1, UHRF1 MBD2 ctr 14, LEDGF integ inh 17*, IN multimer up 17*, TRFRET interf -61 and LEDGF integ conf 21*.
For COc1cc(/C=C2\C(=O)N(c3ccc(NC(C)=O)cc3)N=C2c2ccccc2)ccc1O the results were MBD2 inh 8, UHRF1 MBD2 ctr 18, Casp6 inh 8, LEDGF integ inh 44*, IN multimer up 4, TRFRET interf -21 and LEDGF integ conf -1.
Screening CO[C@H]1CN(C)C(=O)c2cc(NC(=O)c3cc(C)on3)ccc2OC[C@H](C)N(C)C[C@H]1C returned Casp6 inh 0.
Screening CN(C)C(=O)C[C@@H]1CC[C@H]2[C@@H](COc3ccc(NC(=O)c4ccc(F)cc4)cc3C(=O)N2C)O1 returned Casp6 inh -7.
Screening COc1ccc(NC(=O)N(C)C[C@@H]2OCCCC[C@@H](C)Oc3ccc(NC(=O)NC(C)C)cc3C(=O)N([C@@H](C)CO)C[C@H]2C)cc1 returned Casp6 inh 2.
